Consider 21 compounds from PubChem BioAssay (NCI).

Test [1] is described as follows: NCI Yeast Anticancer Drug Screen. Data for the rad50 strain (AID 155).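 Note: 0% = growth of vehicle-only cultures of the same strain.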 The conditions noted are these: S. cerevisiae rad50 strain growth inhibition; at 50.0 µM; hits give high values. The essentials: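 Compounds were tested on a yeast strain with an engineered DNA damage repair alteration; the reported value is growth inhibition normalised to vehicle treatment.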

A short description of test [2]: NCI Yeast Anticancer Drug Screen. Data for the mec2-1 strain (AID 157). The conditions noted are these: S. cerevisiae mec2-1 strain, at 50.0 µM, hits give high values. The essentials:
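Using mec2-1 yeast: add compound, measure growth, express inhibition versus vehicle-treated cultures.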

The nature of test [3]: NCI Yeast Anticancer Drug Screen. Data for the sgs1 mgt1 strain (AID 161).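 Note: 0% = growth of cultures given vehicle only.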 The conditions noted are these: S. cerevisiae sgs1 mgt1 strain, at 50.0 µM, hits give high values. The essentials: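 Yeast cells carrying a defined DNA-repair defect were exposed to test compounds. Growth inhibition was measured relative to vehicle-treated controls.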
A short description of test [4]: NCI Yeast Anticancer Drug Screen. Data for the cln2 rad14 strain (AID 165).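 Note: 0% = growth equal to vehicle treated cultures.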 The conditions noted are these: S. cerevisiae cln2 rad14 strain, at 50.0 µM, hits give high values. The essentials:
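Yeast strain cln2 rad14, bearing defects in cell cycle control and DNA repair, serves as the test system; values reflect growth inhibition compared with vehicle.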

Test [5] is described as follows: NCI Yeast Anticancer Drug Screen. Data for the bub3 strain (AID 167). The conditions noted are these: S. cerevisiae bub3 mutant strain, at 50.0 µM, hits give high values. The essentials: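 Growth of a checkpoint-deficient yeast mutant is measured after compound exposure. Values represent inhibition relative to vehicle.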
Test [6] in a line: NCI Yeast Anticancer Drug Screen. Data for the mlh1 rad18 strain (AID 175). The conditions noted are these: S. cerevisiae mlh1 rad18 strain growth inhibition; at 50.0 µM; hits give high values. An outline of the steps:
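Steps: expose repair-defective yeast to compound; measure growth; express inhibition against vehicle-treated controls.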

About 79,000 compounds went through this panel and 15% of them were active in at least one assay; those are over-represented in the sample as a whole. Values without a mark were called inactive. Calls of active or inactive are those of the source. Cut-off read from the data, not from the text of the source: active = growth inhibition above about 70%; inactive = the rest.

As for `O=C(c1ccccc1)C1C(c2ccccc2)SC(c2ccccc2)CC1(O)c1ccccc1` (stereo unspecified), the growth inhibition in test [1] was 24.1%; in test [2], 1.8%; in test [3] it was 11.5%; in test [4], 16.9%; in test [5], -3.45%; in test [6] it was 13.3%.
As to `NC(=O)c1nnc2cc(F)c(F)cc2c1N`, the growth inhibition in test [1] was -15.8%; in test [2] it was -20.8%; in test [3], -9.65%; in test [4], 3.8%; in test [5], 9.5%; in test [6], -16.6%.
Take `CSc1nc(N)c(N=Nc2ccc(S(=O)(=O)Nc3cc(C)nc(C)n3)cc2)c(=O)[nH]1`: the growth inhibition in test [1] is 17.4%; in test [2], 15.6%; in test [3], -10.6%; in test [4], -0.2%; in test [5], 2.1%; in test [6] it was -3.3%.
In the case of `CCN1C(=O)CS/C1=N/NC(=O)C(O)(c1ccccc1)C1C=CC=CC1` (stereo unspecified), the growth inhibition in test [1] was -9.6%; in test [2], -21.1%; in test [3] it was 2.6%; in test [4] it was 10.3%; in test [5] it was 0.25%; in test [6], 4.75%.
Regarding `COc1ccc2nc3c(Cl)cccc3c(Cl)c2c1`, the growth inhibition in test [1] is 28.4%; in test [2], 38.5%; in test [3], 3.4%; in test [4], 4.6%; in test [5], 7.35%; in test [6] it was 81.5% (active).
With `Cn1c(NC(=O)C(=O)NC23CC4CC(CC(C4)C2)C3)nc2ccccc21`, the growth inhibition in test [1] was -1.9%; in test [2], -11.4%; in test [3] it was -9.7%; in test [4] it was 5.8%; in test [5] it was -7.25%; in test [6] it was 8.55%.
With `Nc1ccc([N+](=O)[O-])cc1C(=O)O`, the growth inhibition in test [1] is 5.1%; in test [2], 0.9%; in test [3], -6.8%; in test [4], -15.7%; in test [5], 3.05%; in test [6], 0%.
As to `C#CCNC(=O)NCCCl`, the growth inhibition in test [1] is 18.9%; in test [2] it was -3.45%; in test [3] it was -0.3%; in test [4], -34.1%; in test [5] it was 27.9%; in test [6], 2.65%.
On to `CCc1ccc(NC(=O)Nc2ccc(Cl)cc2)cc1`, for which the growth inhibition was -3.2% in test [1]; 7.75% in test [2]; -8.65% in test [3]; -16.9% in test [4]; -0.8% in test [5]; -12.6% in test [6].
Consider `Cc1ccc(S(=O)(=O)NC(CC(C)C)C(=O)O)cc1` (stereo unspecified), for which the growth inhibition was 6.65% in test [1]; -10.6% in test [2]; -4.55% in test [3]; -34.2% in test [4]; 1.3% in test [5]; 0.45% in test [6].
Consider `[Co].[O-]c1cccnc1C=Nc1ccccc1.[OH3+]`, for which the growth inhibition in test [1] was 24.8%; in test [2], 31.6%; in test [3], 37.4%; in test [4], 30.9%; in test [5], 33.9%; in test [6], 21.9%.
`Nc1ncnc2c1cnn2-c1ccc(Cl)cc1`: the growth inhibition in test [1] is 42%; in test [2], 9.15%; in test [3], 62.6%; in test [4], -7.2%; in test [5], 23.8%; in test [6] it was 48%.
As to `CCNC1=C(C(=O)OCC)C(=O)CO1`, the growth inhibition was 34% in test [1]; 15.9% in test [2]; 24.2% in test [3]; 9.95% in test [4]; 0.3% in test [5]; -0.1% in test [6].
For `C1CCC(C(C2CCCCC2)C2CCCCC2)CC1`, the growth inhibition in test [1] was -16.9%; in test [2], -0.65%; in test [3], -8.6%; in test [4] it was 28%; in test [5], -4.3%; in test [6], -11.3%.
For `CC(C)(C[NH-])C[NH-].[Cl][Pt+2][Cl]`, the growth inhibition in test [1] was -22.3%; in test [2], 13.3%; in test [3], 20.2%; in test [4] it was 18.6%; in test [5] it was 16.6%; in test [6] it was 87.7% (active).
For `N#C/C(=C\c1cc(Br)cc(Br)c1O)c1ccc([N+](=O)[O-])cc1`, the growth inhibition in test [1] is -2.7%; in test [2] it was -10.9%; in test [3], -6.8%; in test [4] it was 17.1%; in test [5] it was 22.3%; in test [6], -2.6%.
Take `O=C(NNC(=S)Nc1cccc(Cl)c1)c1ccncc1`: the growth inhibition in test [1] was 21.8%; in test [2], 6.5%; in test [3], 26.6%; in test [4], 9.45%; in test [5] it was 19.9%; in test [6], -9.55%.
Regarding `Cc1ccc(C(=O)Nc2ccc(CP(=O)(O)O)cc2CP(=O)(O)O)cc1N`, the growth inhibition in test [1] is -25.1%; in test [2], -14.8%; in test [3], 19.3%; in test [4] it was 6.05%; in test [5], -14.7%; in test [6], 1.8%.
Take `COc1cc([N+](=O)[O-])cc2c1OC1(C=C2)Oc2ccccc2N1C` (stereo unspecified): the growth inhibition in test [1] is -36.1%; in test [2] it was -25.9%; in test [3] it was -16.3%; in test [4], -16.8%; in test [5], -22.9%; in test [6], -17.9%.
With `[Cl][Mn][Cl]`, the growth inhibition was 10.2% in test [1]; 6.4% in test [2]; 17.4% in test [3]; -7.15% in test [4]; -4.75% in test [5]; -0.15% in test [6].
Consider `O=c1nc(Oc2ccccc2)nc2c3ccccc3ccn12`, for which the growth inhibition was -5.4% in test [1]; 16.1% in test [2]; 11.9% in test [3]; -9.9% in test [4]; 18.8% in test [5]; 24.4% in test [6].
